PNC inhibitor: perinucleolar compartment assembly inhibition; PC3M PTB-GFP, PNC prevalence imaging, 16 h; hits give low values; activity change (PNC), negative = inhibition, % at 10 µM; 3.1% of 140,000 active; AID 2417;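 active = readout at or below -70, meaning at least 70% loss of cells showing the perinucleolar compartment, a nuclear body marking cancer cells; inconclusive = readout between -30 and a set limit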
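Compounds are pinned in duplicate onto adhered PC3M cells stably expressing GFP-tagged PTB and incubated 16 h at 37 C. Cells are then fixed, nuclei stained with Hoechst, and PNC-positive cells counted.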
ALDH1A1 inh: blocks purified human ALDH1A1 activity. P00352. Purified ALDH1A1, NADH fluorescence, propionaldehyde substrate. Potency, µM (top dose mostly 75.3 µM), actives largely listed as inhibitors. 7.3% of 220,000 active
HPGD block: blocks human HPGD enzyme activity; AID 894; Potency, µM, hits mostly inhibitors; 4.3% of 150,000 active; purified HPGD, NADH fluorescence kinetic, PGE2 substrate; P15428
Target sequence (P15428 whole entry, looked up): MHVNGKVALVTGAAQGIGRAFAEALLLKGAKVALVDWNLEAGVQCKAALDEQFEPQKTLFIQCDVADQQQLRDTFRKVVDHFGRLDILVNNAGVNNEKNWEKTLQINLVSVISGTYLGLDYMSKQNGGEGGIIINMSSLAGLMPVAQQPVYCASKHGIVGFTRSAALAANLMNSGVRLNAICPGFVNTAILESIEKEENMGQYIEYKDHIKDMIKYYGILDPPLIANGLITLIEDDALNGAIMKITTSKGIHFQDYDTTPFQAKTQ
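NADH formation kinetics: reaction with 30 uM PGE2 and 1 mM NAD+ (final), 20 nM enzyme, Tris-HCl pH 8 with Tween 20, after 15 min compound preincubation at room temperature. Fluorescence change, last versus first of five reads.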
A number is an active result; – = inactive; ? = inconclusive; · = not tested or not shown; ! = a repeat was not active; [ ] = dose if it differs, or a comment. Shown are actives, neighbours in structure and some others; about 11% of the full set was active somewhere. Unless noted, calls come from the whole dose curve; as a rule, active = well fitted inhibition curve with a large enough effect (not every such curve was filed as active); inconclusive = small, poorly fitted or top-dose-only effect, or another doubt; inactive = no such curve, though single readings can be large or run the other way.

SMILES	PNC inhibitor	ALDH1A1 inh	HPGD block
Cc1nnc(SCC(=O)N2c3ccccc3CC2C)s1 (centres undefined)	?	–	–
Cc1nc2nc(SCC(=O)c3cccc([N+](=O)[O-])c3)[nH]c2cc1Br	–	?	·
O=C(CCc1ccccc1)NC(NC(=S)Nc1cccc(Cl)c1)C(Cl)(Cl)Cl (centres undefined)	-119	?	–
Cc1ccc(S(=O)(=O)N2CCC(C(=O)NNC(=O)c3ccncc3)CC2)cc1	·	–	·
CN(CC(O)CON=C1c2ccccc2-c2ccccc21)S(=O)(=O)c1ccc(Br)cc1 (centres undefined)	–	–	–
O=C1OC(c2ccc(Cl)cc2)/C(=C(/O)c2ccccc2)C1=O (centres undefined)	–	7.9µM	–
COc1ccc(/C=C2\SC(=S)N(NC(=O)c3ccncc3)C2=O)cc1OC	·	–	·
O=C(O)c1ccc2c(c1)N(Cc1ccccc1)C(=O)c1ccccc1S2=O (centres undefined)	–	–	–
O=C(NCc1ccccc1)c1ccc2c(c1)C(=O)N(CC1CCCO1)C2=O (centres undefined)	–	5µM	–
O=C(Cc1cccs1)N1CCC(c2nc3c(nnn3Cc3ccccc3Cl)c(=O)[nH]2)CC1	–	?	15.8µM
CCc1nnc(NS(=O)(=O)c2ccc(NC(=S)NC(=O)c3ccc(OC)c(OC)c3)cc2)s1	?	7.9µM	?
Cc1ccc(C(=O)N2CCC(Cc3ccccc3)CC2)cc1[N+](=O)[O-]	·	14µM	·
CCNC(=O)c1sc(=S)n(-c2ccc(C)cc2)c1N	–	12.6µM	35.5µM
COC(=O)[C@@]1(Cc2ccc(F)cc2)[C@H]2c3cc(C(=O)N(C)C)n(CCN4CCOCC4)c3C[C@H]2CN1C(=O)c1ccccc1	·	–	–
Cc1ccc(C(NC(=O)N2CCOCC2)C(Cl)Cl)cc1F (centres undefined)	?	20µM	–
COc1cc(CN2CCN(Cc3ccc([N+](=O)[O-])cc3)CC2)c([N+](=O)[O-])cc1OC	·	35µM	·
O=C(/C=C/c1ccc(Br)o1)NCc1ccccc1	·	6.31µM	·
CCOC(=O)c1oc2ccccc2c1CN1CCN(c2ccccc2)CC1	?	–	–
CC(C)CC(=O)Nc1ccc2c(c1)OCO2	·	–	·
Nc1ccc(C23CC4CC(CC(O)(C4)C2)C3)cc1	–	?	–
COc1cc(/C=C/C(=O)/C=C(O)/C=C/c2ccc(O)c(OC)c2)ccc1O	·	–	22.4µM!
O=C(NCc1ccccc1)C1COc2ccccc2O1 (centres undefined)	?	–	11µM
C[C@@H]1CC2(OC[C@]3(C)O[C@H]23)O[C@H]2C[C@@]3(C)[C@@H]4CC[C@H]5C(C)(C)C(O[C@@H]6OC[C@@H](O)[C@H](O)[C@H]6O)CC[C@@]56C[C@@]46CC[C@]3(C)[C@@H]12 (some centres undefined)	·	–	–
COc1cc(/C=C/C(=O)c2c(O)cc(C)oc2=O)ccc1O	·	–	–
CC(C)c1ccc(NC(=S)NCCc2c[nH]c3ccccc23)cc1	–	?	–
SMILES	PNC inhibitor	ALDH1A1 inh	HPGD block
CCOC(=O)CS(=O)(=O)c1ccc(O)cc1	·	–	·
N#Cc1cc2c(nc1SCC(=O)N1CCCCC1)CCCCC2	–	22µM	25µM
NCCC[C@@H](CC(=O)N[C@@H]1CCNC[C@H]1C(=O)N[C@H](CC(=O)N[C@@H](CCC(=O)O)CC(=O)O)Cc1c[nH]c2ccccc12)NC(=O)C[C@H](CO)NC(=O)[C@@H]1CCCC[C@H]1N	·	–	–
COCCn1nnnc1C(c1ccc(OC)cc1OC)N1CCN(c2ccccc2)CC1 (centres undefined)	–	7.94µM	–
COCCNC(=O)C(c1ccc(F)cc1)N(C(=O)CCC(=O)Nc1nccs1)c1cccc(C)c1 (centres undefined)	·	–	·
O=C(CN1CCN(Cc2ccccc2)CC1)N/N=C/c1cccnc1	·	–	·
COc1ccc(OC)c(Cc2nnc(CCC(=O)NCc3nc4ccccc4s3)o2)c1	·	–	·
O=C(O)c1cc(N/N=C/C=C/c2ccccc2)ccc1Cl	·	–	·
NCCOB(c1ccccc1)c1ccccc1	·	?	–
COc1ccc(OC)c(NC(=O)C2COc3ccccc3O2)c1 (centres undefined)	–	?	–
CC(C)c1onc(C(=O)N2CCOCC2)c1[N+](=O)[O-]	·	–	·
Cc1nc(SC2CC(=O)N(c3ccccc3)C2=O)nc2c1CCCC2 (centres undefined)	?	–	–
CCN(CC)C(=O)c1ccc(-c2ccccc2)cc1	–	?	0.631µM
O=C(CSc1ccc(F)cc1)NC1CCCCC1	·	–	·
NC(=O)c1cccnc1Nc1ccccc1Cl	–	–	–
COC1=C(C(=O)c2ccccc2)C(=O)C2(CC=C(C)C)C[C@H](C(=O)OCC(F)(F)F)C(C)(C)[C@@]1(CC=C(C)C)C2=O (tested in a mixture with another compound)	·	–	–
CCCCCn1c(SCC(=O)OC)nc2c1c(=O)[nH]c(=O)n2C	–	–	–
O=S(=O)(Nc1ccc(N=Nc2ccccc2)cc1)c1ccccc1	–	–	?
CN(C)S(=O)(=O)c1cccc(NC(=O)c2ccncc2)c1	?	–	–
O=C(Nc1ccccc1N1CCOCC1)c1cc(-c2ccncc2)nc2ccccc12	·	–	·
O=S(=O)(c1ccc2ccccc2c1)N1CCC(c2nc(-c3ccncc3)no2)CC1	-100.0	–	–
O=C(COC(=O)c1cccc(NS(=O)(=O)c2ccc(F)c(F)c2)c1)NC(=O)NC1CCCC1	?	–	–
Cc1ccccc1C(=O)NC1CCN(CC(=O)Nc2nccs2)CC1	?	–	–
COc1ccc(CCNC(=O)Cn2nc([N+](=O)[O-])c(Br)c2C)cc1OC	?	–	–
O=C(O)Cn1ncn(-c2ccc(OC(F)(F)F)cc2)c1=O	·	–	·
SMILES	PNC inhibitor	ALDH1A1 inh	HPGD block
O=C(CSc1nnnn1C1CCCCC1)Nc1cccc(NC(=O)c2ccco2)c1	–	28µM	–
COc1cc(NC(=O)C2=C(N3CCOCC3)/C(=C\c3ccc(Cl)cc3Cl)CC2)cc(OC)c1OC	–	–	–
O=C(CN(CCc1ccccc1)C(=O)Cn1nnc(-c2cccs2)n1)NCc1ccco1	–	13µM	–
CCOC(=O)N1CCN(C(=O)c2ccc(-n3c(=S)[nH]c4ccccc4c3=O)cc2)CC1	–	–	–
COC(=O)N1[C@H](Cc2ccccc2)C=C[C@]1(C)C(=O)NCc1ccc(N(C)C)cc1	·	?	–
COc1ccc(N(C)S(=O)(=O)c2cccc(C(=O)OC(C(=O)Nc3cc(C)cc(C)c3)c3ccccc3)c2)cc1 (centres undefined)	-102	–	–
N/C(Cc1ccc([N+](=O)[O-])cc1)=N\OC(=O)c1ccccc1Br	–	–	–
Cc1ccccc1N(CC(=O)Nc1ccccc1C(=O)NCc1ccco1)S(=O)(=O)c1ccccc1	–	?	–
CC(C)C(=O)OC1CCS(=O)(=O)c2sccc21 (centres undefined)	·	–	·
O=C1OC(O)C(C(Cl)Cl)=C1Cl (centres undefined)	·	20µM	–
O=C(Nc1ccc(OC(F)(F)C(F)F)c(NC(=O)c2cccc(F)c2)c1)c1cccc(F)c1	–	–	–
Cc1onc(C(=O)N2CCOCC2)c1[N+](=O)[O-]	·	25µM	·
COc1cc(CCC(=O)OCC(=O)Nc2cccc(S(=O)(=O)N(C)C)c2)cc(OC)c1OC	?	–	–
COc1ccc(NS(=O)(=O)c2ccc(N3CCOCC3)c(NC(=O)C(C)C)c2)cc1	·	–	·
CCCc1nc2ccccc2c2nc(N)nn12	–	–	–
Cc1ccc(CN2C(=O)N/C(=C\c3ccc(N4CCOCC4)cc3)C2=O)cc1	–	–	–
COc1ccccc1NS(=O)(=O)c1cc(N)ccc1N1CCCCC1	·	3.2µM	·
CO/N=C(/CS(=O)(=O)Cc1ccccc1Cl)c1ccc(Cl)cc1Cl	?	–	–
CCC(=O)c1ccc(CCCCCC(=O)O)s1	–	–	–
CCOC(=O)C1=C(C)NC(=O)NC1c1cc(C)sc1C (centres undefined)	?	–	–
Cc1ccc(NC(=O)C2=C(O)c3sccc3N(C)S2(=O)=O)cc1	–	–	–
COc1ccc(-n2c(-c3ccc(Br)cc3)c[n+]3c2CCc2ccccc2-3)cc1	-134	–	–
CC1CCN(C(=O)CSc2nc3cccnc3n2C)CC1	–	–	–
COc1ccc(C/C(C)=N/NS(=O)(=O)c2ccc(Br)cc2)cc1	·	2.8µM	·

High-throughput results deposited in PubChem BioAssay by National Center for Advancing Translational Sciences (NCATS).
